# From PubChem BioAssay AID1159580 (chemical genetic matrix, 2015)
# In all, about 5,500 compounds went through this assay and about 2,000 (36%) were called active. Not shown: some 18% with an inconclusive outcome. This is one part of the list. Values without a mark were called inactive. Cut-off read from the data, not from the text of the source: active = normalized growth mostly below about 0.91 (no sharp cut-off); inconclusive = no clear call, values can overlap the other calls; inactive = mostly above about 0.92.
# Assay: chemical genetic growth profiling, strain panel (AID 1159580);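 note: tested at 20 µM; growth read once vehicle control cultures reached saturation at 30 °C; 1 = growth at the plate median or of vehicle wells; lower values mean less growth of the strain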
# Conditions: S. cerevisiae deletion strains, growth OD
compound,measurement,setting,value
COc1ccc(-c2coc3cc(OC(C)=O)cc(OC(C)=O)c3c2=O)cc1,normalized growth,"locus YAL021C, strain ccr4, stronger effect = lower value",0.964
same,normalized growth,"locus YAL026C, strain drs2, stronger effect = lower value",0.949
same,normalized growth,"locus YAL030W, strain snc1, stronger effect = lower value",0.958
same,normalized growth,"locus YBL061C, strain skt5, stronger effect = lower value",0.96
same,normalized growth,"locus YBR009C, strain hhf1, stronger effect = lower value",0.958
same,normalized growth,"locus YBR023C, strain chs3, stronger effect = lower value",0.967
same,normalized growth,"locus YBR171W, strain sec66, stronger effect = lower value",0.937
same,normalized growth,"locus YBR231C, strain swc5, stronger effect = lower value",0.957
same,normalized growth,"locus YBR279W, strain paf1, stronger effect = lower value",0.984
same,normalized growth,"locus YCL011C, strain gbp2, stronger effect = lower value",0.919
same,normalized growth,"locus YCL016C, strain dcc1, stronger effect = lower value",0.925
same,normalized growth,"locus YCL061C, strain MRC1, stronger effect = lower value",0.96
same,normalized growth,"locus YCL069W, strain vba3, stronger effect = lower value",0.953
same,normalized growth,"locus YCR088W, strain abp1, stronger effect = lower value",0.968
same,normalized growth,"locus YDL005C, strain med2, stronger effect = lower value",0.961
same,normalized growth,"locus YDL040C, strain nat1, stronger effect = lower value",0.983
same,normalized growth,"locus YDR001C, strain nth1, stronger effect = lower value",0.939
same,normalized growth,"locus YDR069C, strain doa4, stronger effect = lower value",0.92
same,normalized growth,"locus YDR137W, strain rgp1, stronger effect = lower value",0.871
same,normalized growth,"locus YDR159W, strain sac3, stronger effect = lower value",0.953
same,normalized growth,"locus YDR195W, strain ref2",1.01
same,normalized growth,"locus YDR297W, strain sur2, stronger effect = lower value",0.985
same,normalized growth,"locus YDR334W, strain swr1, stronger effect = lower value",0.887 (active)
same,normalized growth,"locus YDR335W, strain msn5, stronger effect = lower value",0.967
same,normalized growth,"locus YDR392W, strain spt3, stronger effect = lower value",0.576 (active)
same,normalized growth,"locus YEL003W, strain gim4, stronger effect = lower value",0.977
same,normalized growth,"locus YEL037C, strain rad23, stronger effect = lower value",0.972
same,normalized growth,"locus YEL061C, strain CIN8 (second series), stronger effect = lower value",0.965
same,normalized growth,"locus YER015W, strain faa2, stronger effect = lower value",0.951
same,normalized growth,"locus YER016W, strain bim1, stronger effect = lower value",0.972
same,normalized growth,"locus YER111C, strain swi4, stronger effect = lower value",0.968
same,normalized growth,"locus YER155C, strain BEM2 (second series), stronger effect = lower value",0.878
same,normalized growth,"locus YFR010W, strain ubp6, stronger effect = lower value",0.955
same,normalized growth,"locus YGL167C, strain pmr1, stronger effect = lower value",0.965
same,normalized growth,"locus YGL173C, strain kem1, stronger effect = lower value",0.922
same,normalized growth,"locus YGL227W, strain vid30, stronger effect = lower value",0.955
same,normalized growth,"locus YGL240W, strain doc1, stronger effect = lower value",0.961
same,normalized growth,"locus YGL253W, strain hxk2, stronger effect = lower value",0.925
same,normalized growth,"locus YHR013C, strain ard1, stronger effect = lower value",0.902
same,normalized growth,"locus YHR027C, strain rpn1, stronger effect = lower value",0.951
same,normalized growth,"locus YHR142W, strain chs7, stronger effect = lower value",0.874 (active)
same,normalized growth,"locus YJL092W, strain hpr5, stronger effect = lower value",0.923
same,normalized growth,"locus YJL095W, strain BCK1 (second series), stronger effect = lower value",0.963
same,normalized growth,"locus YJL115W, strain asf1, stronger effect = lower value",0.914
same,normalized growth,"locus YJL129C, strain trk1, stronger effect = lower value",0.861 (active)
same,normalized growth,"locus YJL154C, strain vps35, stronger effect = lower value",0.97
same,normalized growth,"locus YJL164C, strain tpk1, stronger effect = lower value",0.935
same,normalized growth,"locus YJL166W, strain qcr8, stronger effect = lower value",0.944
same,normalized growth,"locus YJL187C, strain SWE1, stronger effect = lower value",0.961
same,normalized growth,"locus YKL160W, strain elf1, stronger effect = lower value",0.988
same,normalized growth,"locus YKR026C, strain gcn3, stronger effect = lower value",0.965
same,normalized growth,"locus YKR091W, strain srl3, stronger effect = lower value",0.958
same,normalized growth,"locus YLL001W, strain dnm1, stronger effect = lower value",0.929
same,normalized growth,"locus YLL026W, stronger effect = lower value",0.967
same,normalized growth,"locus YLL041C, strain sdh2, stronger effect = lower value",0.963
same,normalized growth,"locus YLR027C, strain aat2, stronger effect = lower value",0.936
same,normalized growth,"locus YLR221C, strain rsa3, stronger effect = lower value",0.922
same,normalized growth,"locus YLR258W, strain gsy2, stronger effect = lower value",0.964
same,normalized growth,"locus YLR262C, strain YPT6 (second series), stronger effect = lower value",0.889
same,normalized growth,"locus YLR320W, strain mms22, stronger effect = lower value",0.927
same,normalized growth,"locus YLR342W, strain FKS1, stronger effect = lower value",0.968
same,normalized growth,"locus YLR357W, strain rsc2, stronger effect = lower value",0.981
same,normalized growth,"locus YLR370C, strain arc18, stronger effect = lower value",0.954
same,normalized growth,"locus YLR384C, strain iki3, stronger effect = lower value",0.968
same,normalized growth,"locus YML120C, strain ndi1, stronger effect = lower value",0.925
same,normalized growth,"locus YMR058W, strain fet3, stronger effect = lower value",0.935
same,normalized growth,"locus YMR125W, strain sto1, stronger effect = lower value",0.914
same,normalized growth,"locus YMR129W, stronger effect = lower value",0.966
same,normalized growth,"locus YMR205C, strain PFK2, stronger effect = lower value",0.91
same,normalized growth,"locus YMR231W, strain pep5, stronger effect = lower value",0.978
same,normalized growth,"locus YNL071W, strain lat1, stronger effect = lower value",0.845 (active)
same,normalized growth,"locus YNL209W, strain ssb2, stronger effect = lower value",0.963
same,normalized growth,"locus YNL248C, strain rpa49, stronger effect = lower value",0.967
same,normalized growth,"locus YNL322C, strain KRE1 (second series), stronger effect = lower value",0.923
same,normalized growth,"locus YNR049C, strain mso1, stronger effect = lower value",0.954
same,normalized growth,"locus YOR001W, strain rrp6, stronger effect = lower value",0.971
same,normalized growth,"locus YOR070C, strain gyp1, stronger effect = lower value",0.972
same,normalized growth,"locus YOR080W, strain dia2, stronger effect = lower value",0.955
same,normalized growth,"locus YOR083W, strain WHI5, stronger effect = lower value",0.976
same,normalized growth,"locus YOR106W, strain vam3, stronger effect = lower value",0.928
same,normalized growth,"locus YOR265W, strain rbl2, stronger effect = lower value",0.963
same,normalized growth,"locus YOR270C, strain vph1, stronger effect = lower value",0.834
same,normalized growth,"locus YPL051W, strain arl3, stronger effect = lower value",0.959
same,normalized growth,"locus YPL078C, strain atp4, stronger effect = lower value",0.968
same,normalized growth,"locus YPL106C, strain sse1, stronger effect = lower value",0.913
same,normalized growth,"locus YPL240C, strain hsp82, stronger effect = lower value",0.956
